# According to PubChem BioAssay (NCATS):
# Results filed as inconclusive are left out. A call without a number means that no potency is given here. Active and inactive are the calls of the source. Calls follow the shape of the dose curve; as a rule, active = well fitted inhibition curve with a large enough effect; inconclusive = small, poorly fitted or top-dose-only effect; inactive = flat fitted curve, though single readings scatter.
# Target: Ubiquitin carboxyl-terminal hydrolase 1 (Homo sapiens) (UniProt O94782)
# Assay: Inhibitors of USP1/UAF1: Pilot qHTS (AID 504865); also: nearly all actives have a fitted effect of over 35% in size
# Conditions: purified USP1/UAF1, Ub-rhodamine cleavage fluorescence; series mostly up to 114 µM
# Description: Deubiquitinating enzymes (DUBs) are a class of enzymes that can cleave isopeptide bond formed between the C-terminal carboxylate of ubiquitin and a lysine side-chain amino group on the target protein. Among them, ubiquitin specific proteases (USPs) constitute the largest DUB family. Human USPs are emerging as promising targets for pharmacological intervention because of their connection to a number of human diseases, including prostate, colon and breast cancer (1, 2), pediatric acute lymphoblastic leukemia (3), and familial cylindromatosis (4). The advantage of inhibiting USPs lies in the potential specificity of therapeutic intervention that can lead to better efficacy and reduce nonspecific side effects.
# In a collaboration between the University of Delaware and the NIH Chemical Genomics Center, a high-throughput screen assay was developed to screen for USP1/UAF1 inhibitors. This miniaturized assay has a fluorescent read-out and is used to screen the NIH Molecular Libraries Small Molecule Repository (MLSMR) in order to identify a small molecule that inhibits USP1.
# NIH Chemical Genomics Center [NCGC]
# NIH Molecular Libraries Probe Centers Network [MLPCN]
# Assay Submitter (PI): Zhihao Zhuang, University of Delaware
# 1. Priolo, C., et al. (2006) The isopeptidase USP2a protects human prostate cancer from apoptosis. Cancer Res 66, 8625-8632
# 2. Popov, N., et al. (2007) The ubiquitin-specific protease USP28 is required for MYC stability. Nat Cell Biol 9, 765-774
# 3. De Pitta, C., et al. (2005) A leukemia-enriched cDNA microarray platform identifies new transcripts with relevance to the biology of pediatric acute lymphoblastic leukemia. Haematologica 90, 890-898
# 4. Kovalenko, A., et al. (2003) The tumour suppressor CYLD negatively regulates NF-kappaB signalling by deubiquitination. Nature 424, 801-805
# 3 microliters of reagents (buffer in columns 3 and 4 as negative control and 1nM USP1/UAF1 complex in columns 1, 2, and 5-48) are dispensed into Greiner black solid bottom 1536-well assay plates. Compounds are then transferred via Kalypsys pin tool equipped with 1536-pin array (10nl slotted pins, V&P Scientific, San Diego, CA). Following an incubation step of 15 min at room temperature, 1ul of Ub-Rho substrate (150nM final concentration) is added to initiate the reaction. The plates are immediately centrifuged at 1000 rpm for 15 seconds, and subsequently transferred to a ViewLux high-throughput CCD imager (PerkinElmer) wherein kinetic measurements of fluorescence are acquired using 480 nm excitation/540 nm emission filter set (6 reads every 60 seconds, see Table 1). All reagents are diluted in an assay buffer consisting of 50mM HEPES (pH 7.8), 0.5mM EDTA, 0.1 mg/ml BSA, 1mM TCEP, and 0.01% Tween-20.
# Potency is read from the fitted curve at half-maximal effect.
# Ubiquitin carboxyl-terminal hydrolase 1 (Homo sapiens), sequence (O94782 whole entry, looked up): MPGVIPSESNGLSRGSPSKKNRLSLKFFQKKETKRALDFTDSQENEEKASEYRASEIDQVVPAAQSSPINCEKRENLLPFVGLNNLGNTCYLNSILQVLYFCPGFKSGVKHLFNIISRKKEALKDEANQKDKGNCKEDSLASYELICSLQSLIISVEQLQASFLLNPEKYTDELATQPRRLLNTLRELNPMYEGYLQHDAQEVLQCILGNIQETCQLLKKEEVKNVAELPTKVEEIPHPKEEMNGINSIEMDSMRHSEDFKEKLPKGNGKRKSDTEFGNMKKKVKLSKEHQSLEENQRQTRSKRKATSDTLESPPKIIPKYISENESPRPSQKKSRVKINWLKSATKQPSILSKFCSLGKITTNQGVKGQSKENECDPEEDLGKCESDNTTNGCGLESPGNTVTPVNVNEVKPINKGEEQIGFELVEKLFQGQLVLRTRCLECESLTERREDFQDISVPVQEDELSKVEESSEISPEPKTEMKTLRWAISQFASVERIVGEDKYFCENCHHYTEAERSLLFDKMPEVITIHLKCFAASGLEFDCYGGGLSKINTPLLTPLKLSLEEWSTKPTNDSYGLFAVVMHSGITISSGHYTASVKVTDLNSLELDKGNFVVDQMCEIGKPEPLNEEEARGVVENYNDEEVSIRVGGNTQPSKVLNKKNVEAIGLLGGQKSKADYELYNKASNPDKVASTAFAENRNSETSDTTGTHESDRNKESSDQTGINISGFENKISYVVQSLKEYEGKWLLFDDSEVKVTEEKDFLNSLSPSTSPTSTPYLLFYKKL
row,Structure (SMILES),Potency
1,CC1=NCCc2c1[nH]c1cc(O)ccc21,inactive
2,COc1cc(OC)c2c(c1)OC(c1ccc(OC)c(OC)c1)C(O)C2 (stereo not given),inactive
3,O=C(O)COc1ccc(Cl)cc1Cl,inactive
4,CC(=O)[C@@H]1CC[C@H]2[C@H]3CC[C@H]4C[C@@H](O)CC[C@]4(C)[C@@H]3C(=O)C[C@@]12C,inactive
5,COc1cc2c(cc1O)C[C@H]1c3c(cc(O)c(OC)c3-2)CCN1C,inactive
6,O=C(CC[N+](=O)[O-])OCC1OC(O)C(OC(=O)CC[N+](=O)[O-])[C@@H](OC(=O)CC[N+](=O)[O-])C1OC(=O)CC[N+](=O)[O-] (stereo not given in full),inactive
7,CNC[C@H](O)c1ccc(O)cc1,inactive
8,COC1CC(OC2CC[C@@]3(C=O)C4CC[C@]5(C)C(C6=CC(=O)OC6)CC[C@@]5(O)C4CC[C@]3(O)C2)OC(C)C1O (stereo not given in full),inactive
9,CNC(=O)CSP(=S)(OC)OC,inactive
10,CCC(C)C(=O)OC1C(O)C2C(CN3CC(C)CCC3[C@]2(C)O)C2C[C@]34O[C@@]5(O)C(OC(=O)C(C)(O)CC)CCC3(C)C5C(OC(C)=O)C(OC(C)=O)C4[C@@]21O (stereo not given in full),inactive
11,COc1cc(C(=O)OC2C[C@H]3CC[C@@H](C2)N3C)ccc1O (stereo not given in full),inactive
12,CCC(C)C(=O)OC1C(O)C2C(CN3CC(C)CCC3[C@]2(C)O)C2C[C@]34O[C@@]5(O)C(OC(=O)C(C)(O)C(C)O)CCC3(C)C5C(OC(C)=O)C(OC(C)=O)C4[C@@]21O (stereo not given in full),inactive
13,CNC(Cc1c[nH]c2ccccc12)C(=O)O (stereo not given),inactive
14,CC(=O)Oc1ccc(Cl)c2cccnc12,inactive
15,NC(CO)Cc1ccccc1 (stereo not given),inactive
16,C[N+]1([O-])[C@@H]2CC[C@H]1CC(OC(=O)[C@@H](CO)c1ccccc1)C2 (stereo not given in full),inactive
17,C[C@@H]1O[C@H](O[C@@H]2C=C3CC[C@H]4[C@@H](CC[C@]5(C)[C@@H](c6ccc(=O)oc6)CC[C@]45O)[C@@]3(C)CC2)[C@@H](O)[C@H](O)[C@@H]1O,inactive
18,Oc1ccc2c3c1O[C@H]1[C@@H](O)CC[C@@]4(O)C(C2)N(CC2CCC2)CCC314 (stereo not given in full),inactive
19,Oc1ccc2c3c1OC1C(O)CC[C@]4(O)C(C2)N(CC2CCC2)CC[C@]314 (stereo not given in full),inactive
20,CC1CC(O)[C@]2(O)[C@]13CC(=O)OC[C@@]2(C)[C@@](C)(O)C(=O)C3 (stereo not given in full),inactive

row,Structure (SMILES),Potency
1,COc1cc(CNC(=O)CCCC/C=C/C(C)C)ccc1O,inactive
2,CCC[C@@](C)(COC(N)=O)COC(=O)NC(C)C,inactive
3,CC(=O)OC1C2C(OC(=O)Cc3ccccc3)C(C)CC2(OC(C)=O)C(=O)/C(C)=C/C2C(CC[C@@]13CO3)C2(C)C (stereo not given in full),inactive
4,CC[C@@]1(c2ccc(N)cc2)CCC(=O)NC1=O,inactive
5,O=C1C=CC(=O)c2c(O)cccc21,8.91 µM (active)
6,CN1[C@@H]2CC(OC(=O)[C@H](CO)c3ccccc3)C[C@@H]1[C@H]1O[C@H]12 (stereo not given in full),inactive
7,C[C@H]1CC[C@@]2(NC1)O[C@@H]1C[C@H]3[C@@H]4CC[C@@H]5C[C@@H](O)CC[C@@]5(C)[C@@H]4CC[C@]3(C)[C@@H]1[C@@H]2C,inactive
8,C[C@@]12CC[C@H](O)C[C@@H]1CC[C@H]1[C@H]2CC[C@@]2(C)[C@@H](C3=CC(=O)OC3)CC[C@]12O,inactive
9,CN1CCc2cc3c(cc2C1O)OCO3 (stereo not given),inactive
10,CN1[C@H]2CC(=O)C[C@@H]1[C@@H](O)C2,inactive
11,CN1CCc2cc3c(cc2[C@@H]1[C@@H]1OC(=O)c2c1ccc1c2OCO1)OCO3,inactive
12,CC[C@@]1(O)CC(O)c2c(cc3c(c2O)C(=O)c2c(O)ccc(O)c2C3=O)C1C(=O)OC (stereo not given in full),22.4 µM (active)
13,CCN1C[C@@]2(COC)CC[C@H](O)[C@@]34[C@@H]2C[C@@H]([C@@H]13)[C@]1(O)C[C@@H](OC)C2C[C@H]4[C@H]1[C@H]2OC(C)=O,inactive
14,CC(C)(O)C1C2OC(=O)C1[C@]1(O)CC3O[C@@]34C(=O)OC2[C@@]14C (stereo not given in full),inactive
15,C=CCc1ccc(OC)cc1,inactive
16,C[C@@]12CCC3C(CC[C@@H]4CC(O)CC[C@@]34C)C1CCC2O (stereo not given in full),inactive
17,CC(C)OC(=O)Nc1cccc(Cl)c1,inactive
18,COc1ccc2c(c1OC)C(=O)O[C@H]2[C@H]1c2cc3c(cc2CCN1C)OCO3,inactive
19,CNC(=O)Oc1ccccc1OC(C)C,inactive
20,COc1cc2c(cc1O)[C@H]1Cc3ccc(OC)c(O)c3CN1CC2,10 µM (active)
